Test results from paper PMC6925144, “A prospective compound screening contest identified broader inhibitors for Sirtuin 1” (Scientific Reports, 2019).
Whole data set: some 3,200 compounds, median “TSA(with NAD+) / Primary screening (TSA) / delta Tm (K)” near -0.04, cut for the highest 2% near 0.37. The full list was thinned out, with the highest values kept by preference.

Each compound was assayed against NAD-dependent deacetylase Sirtuin 1 (human, UniProt Q96EB6) (assay: primary screen, delta tm). Settings: 10 µM.
Sequence of NAD-dependent deacetylase Sirtuin 1 (Q96EB6 2-747 limits assumed): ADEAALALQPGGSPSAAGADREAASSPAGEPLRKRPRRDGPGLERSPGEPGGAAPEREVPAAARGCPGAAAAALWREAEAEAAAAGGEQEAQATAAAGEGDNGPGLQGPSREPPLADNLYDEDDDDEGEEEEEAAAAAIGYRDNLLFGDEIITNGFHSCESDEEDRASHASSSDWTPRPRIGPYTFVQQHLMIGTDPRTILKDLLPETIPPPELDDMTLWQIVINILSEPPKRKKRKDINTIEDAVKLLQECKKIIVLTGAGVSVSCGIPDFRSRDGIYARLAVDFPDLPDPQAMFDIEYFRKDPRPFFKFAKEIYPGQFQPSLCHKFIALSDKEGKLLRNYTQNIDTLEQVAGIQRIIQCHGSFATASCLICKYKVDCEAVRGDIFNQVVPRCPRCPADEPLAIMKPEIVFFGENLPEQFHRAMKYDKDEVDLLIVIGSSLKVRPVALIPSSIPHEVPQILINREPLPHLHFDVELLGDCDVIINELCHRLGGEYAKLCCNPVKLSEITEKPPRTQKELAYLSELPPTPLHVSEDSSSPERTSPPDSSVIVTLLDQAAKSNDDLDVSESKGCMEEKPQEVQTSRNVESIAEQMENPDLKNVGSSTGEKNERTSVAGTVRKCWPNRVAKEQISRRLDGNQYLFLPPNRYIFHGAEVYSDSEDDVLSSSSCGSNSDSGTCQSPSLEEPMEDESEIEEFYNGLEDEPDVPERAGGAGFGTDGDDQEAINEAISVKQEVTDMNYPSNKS
Parameters: single well (n = 1, as 'the same TSA')
Description: A total of 3,192 compounds extracted from the proposed lists were first screened by thermal shift assay (TSA), which determined a melting temperature shift (ΔTm) of Sirtuin 1 upon the addition of a test compound at a concentration of 10 µM (n = 1) with primary hit criteria of ΔTm > 0.45 K or ΔTm < −1.5 K. Primary hits (48 compounds) were retested in the same assay at three concentrations (5, 10, 20 µM, n = 4) for hit confirmation and for dose-dependency check. Secondary hits (41 compounds) were checked their selectivity for Sirtuin 1 based on counterscreening on unrelated protein targets (bovine carbonic anhydrase (CA) and recombinant SH2 domain of hABL1 kinase (ABL1)) at three different concentrations (5, 10, 20 µM, n = 4), which yielded 38 hit compounds, hereafter referred to as TSA hits. The TSA screening above was conducted in the absence of NAD+. As noted, the structure of Sirtuin 1 is different in the presence of NAD+ and substrate. The chemical profile of TSA hits found from the different conditions could be different. […] As a result, 39 TSA hits were found.

| SMILES | TSA(with NAD+) / Primary screening (TSA) / delta Tm (K) |
| --- | --- |
| NC(=O)COC(=O)c1ccc(OCC(=O)Nc2cccc(C(F)(F)F)c2)cc1 | 0.23 |
| O=C(Nc1ccc(N2CCN(Cc3ccccc3)CC2)cc1)c1cccc2cccnc12 | 0.01 |
| CC(=C/c1ccccc1)/C=N/NC(=O)c1cc(-c2ccc(C)cc2)n[nH]1 | 1.11 |
| NC(=O)C1CCN(c2nc(-c3cccnc3)nc3sc4c(c23)CCCC4)CC1 | 0.48 |
| COc1ccc(NC(=O)CC23CC4CC(C2)CC(CC(=O)Nc2ccc(OC)cc2)(C4)C3)cc1 | -0.11 |
| Cc1nc(-c2ccc(CCNC(=O)c3ccc(NC(=O)c4cccs4)cc3)s2)cs1 | 0.58 |
| COc1cc(-c2nc(-c3ccccc3)c(-c3ccccc3)[nH]2)ccc1OS(=O)(=O)c1ccc(C)cc1 | 0.05 |
| CN(c1ccccc1)S(=O)(=O)c1cccc(NC(=O)CCc2c[nH]c3ccccc23)c1 | 0.32 |
| Cc1ccc(C(=O)Nc2ccc(N3CCN(Cc4ccccc4)CC3)cc2)cc1NC(=O)c1ccco1 | 0.12 |
| O=C(NO)c1cccc(C(F)(F)F)c1 | -0.19 |
| c1ccc(CN2CCCCCC2)c(CNc2ccc3nnnn3n2)c1 | -0.04 |
| CCOc1cc(/C=N/NC(=O)c2cc3c(s2)CCCC3)ccc1OCC(=O)Nc1cccc(C(F)(F)F)c1 | 1.05 |
| O=C(Nc1ccccc1Cc1ccccc1)c1ccc(CN2C(=O)CNC2=O)cc1 | 0.05 |
| COc1ccc(N(C)S(=O)(=O)c2cccc(C(=O)Nc3ccc(Br)c(C(F)(F)F)c3)c2)cc1 | 0.69 |
| CC(OC(=O)c1cccc(S(=O)(=O)NCc2ccccc2)c1)C(=O)NC12CC3CC(CC(C3)C1)C2 (stereo not shown) | 0.16 |
| Cn1cc(CCC(=O)NCC(=O)O)c2ccccc21 | -0.16 |
| O=C(COc1ccccc1C(=O)Nc1ccc(S(=O)(=O)Nc2nccs2)cc1)Nc1cccc(C(F)(F)F)c1 | 0.82 |
| CC1CCCN(CCCNC(=O)CCc2cc3ccccc3[nH]c2=O)C1 (stereo not shown) | 0.11 |
| O=C1/C(=C/c2ccccc2)Oc2cc(O)ccc21 | -0.06 |
| Cc1ccc(N(C)S(=O)(=O)c2cccc(C(=O)Nc3ccccc3Cl)c2)cc1 | -0.13 |
| COc1ccc(/C=C2/Oc3cc(O)ccc3C2=O)c(OC)c1 | 0.12 |
| O=C(CCc1c[nH]c2ccccc12)NCCc1ccco1 | -0.11 |
| O=C1NC(=S)N/C1=C\c1ccccc1OCc1ccc(C(=O)O)cc1 | 0.23 |
| O=C(Nc1cc(S(=O)(=O)N2CCOCC2)ccc1O)C1=COCCO1 | -0.16 |
| COC(=O)c1ccc2[nH]c3c(c2c1)CN(S(C)(=O)=O)CC3 | 0.16 |
